Test results taken from PubChem BioAssay (NCI).
The panel holds about 83,000 compounds, 20% with a hit somewhere; the sample as a whole holds those more often.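 Each cell line was grown in a 96-well plate and treated with one concentration of compound for 48 hours. Values below 10 were considered active.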 Activity calls are given as the source filed them.

Each compound was assayed on HL-60(TB) leukemia (assay: NCI-60 one-dose screen, 48 h (100 = growth as untreated, 0 = no growth, -100 = all killed)). Conditions: 10 µM unless noted.
In the case of `Cc1oc(-c2ccc(Cl)cc2Cl)cc1C(=O)Nc1nccs1`, the growth is reported as 97.4% (inactive).
`COc1cc(C(=O)c2cc(C)c3[nH]c4ccc(O)cc4c3c2C)cc(OC)c1OC` was tested, and the growth was -13.7% (active).
`Cc1ccc(C(=O)Cc2ccccc2)c(O)c1` was tested, and the growth was 70.9% (inactive).
With `CCOC(=O)c1nn(C2CCCCO2)c2ccc(NC(=O)CN3CCCC3)cc12` (stereo not given) the growth was 97.4% (inactive).
`Fc1ccc(-c2nc(-c3nc4ncccc4[nH]3)cc3c2[nH]c2ccccc23)cc1F` was tested, and the growth was 86.4% (inactive).
In the case of `N#Cc1c(-c2ccc(Cl)cc2)n(O)c2ccccc12`, the growth is reported as -0.349% (active).
For `Nc1nc(=O)n([C@H]2CC=C(CO)O2)cc1F`, the growth was 88% (inactive).
For `O=C(O)c1cn(C2CC2)c2cc(N3CCN(C(=O)N/N=C/c4ccccc4)CC3)c(F)cc2c1=O`, the growth was 100% (inactive).
`N=C1C(c2nc3ccccc3s2)=C(O)CN1c1cc(Cl)cc(Cl)c1` was tested, and the growth was 35.5% (inactive).
For `Cc1nc2cc(Nc3nc(NCCO)nc(Nc4ccc(F)cc4)n3)ccc2n1Cc1ccccc1`, the growth was -26.8% (active).
With `O=C1NC(=C(Cl)Cl)/C(=N/S(=O)(=O)N2CCCCC2)N1` the growth was -70.3% (active).
With `Cc1cc2nc3c4cc(C=O)ccc4n(CCN(C)C)c3nc2cc1C` the growth was 16.9% (inactive).
`Cn1nc(C(C)(C)C)cc1NC(=O)Cc1ccc(/C=C2\C(=O)Nc3ccccc32)cc1` was tested, and the growth was 48.2% (inactive).
For `COc1cc(C2C=C(C)N=C3SC=NN32)cc(OC)c1OC` (stereo not given), the growth was 94.7% (inactive).
For `CS(=O)(=O)c1ccc(-c2nc3cc(Cl)ccc3n2CC(=O)N/N=C/c2ccc(Cl)cc2)cc1`, the growth was 25.3% (inactive).
For `CCOC(=O)c1sc(NC(=O)COc2ccc(/C=C3\Cc4ccc(Cl)cc4C3=O)cc2)nc1C`, the growth was 98% (inactive).
For `O=C1C(Cl)=C(Nc2ccc(S(=O)(=O)N3CCOCC3)cc2)C(=O)c2ccccc21`, the growth was -17.7% (active).
For `COc1ccc2c(c1)C(=O)/C(=C/c1cccc(OCC(=O)Nc3nc4c(s3)CCCC4)c1)O2`, the growth was -70.8% (active).
`CO[C@@H](C(=O)N1Cc2[nH]nc(NC(=O)c3ccc(N4CCN(C)CC4)cc3)c2C1)c1ccccc1` was tested, and the growth was 16.8% (inactive).
For `COc1cccc2nc(Nc3cccc(NC(=O)c4ccc(N5CCN(C)CC5)c(C(F)(F)F)c4)c3)ccc12`, the growth was 37.6% (inactive).
For `CC(NC(=O)Oc1cccc2ccccc12)c1ccccc1` (stereo not given), the growth was 44.8% (inactive).
For `Cc1cc2ccccc2cn1`, the growth was 91.6% (inactive).
In the case of `COc1ccc(-c2nn(-c3ccc(NC(=O)c4cc(C(F)(F)F)cc(C(F)(F)F)c4)cc3)cc2-c2ccncc2)cc1Cl`, the growth is reported as 73.6% (inactive).
With `COc1cccc(NC(=O)OC(C)C)c1` the growth was 72.7% (inactive).
For `O=C(CCC(=O)N(CCO)CCO)N(CCO)CCO`, the growth was 89% (inactive).
In the case of `O=C(Nc1ccc(-n2cc(-c3ccncc3)c(-c3ccc(Cl)c(O)c3)n2)cc1)c1ccc(Cl)c(Cl)c1`, the growth is reported as -27% (active).
`CCOC(=O)Cn1c(=O)c2c(c3ccccc3n2C)n2nnc(-c3ccccc3)c12` was tested, and the growth was 109% (inactive).
In the case of `C/C(=N\Nc1cc(C)nc2ccc(Br)cc12)c1ccc([N+](=O)[O-])cc1`, the growth is reported as -37.4% (active).
With `CC(=O)c1nn(-c2ccccc2)/c(=N/N=Cc2cn(-c3ccccc3)nc2-c2cc3ccccc3oc2=O)s1` the growth was 102% (inactive).
In the case of `COc1cc(C(=O)c2cnc(-c3ccc4cc[nH]c4c3)[nH]2)cc(OC)c1OC`, the growth is reported as -1.01% (active).
In the case of `CCN(CC)c1ccc(/C=C/C=C2\NC(=O)NC2=O)cc1`, the growth is reported as 50.8% (inactive).
For `N#CC1=C(N)Oc2c(c(N)nn2-c2ccccc2)C1c1ccc(Cl)cc1` (stereo not given), the growth was 110% (inactive).
In the case of `COc1cc(-c2nc3c(ncc4ccc(=O)n(-c5ccccc5)c43)s2)cc(OC)c1OC`, the growth is reported as 94.1% (inactive).
With `COc1ccc(/C=C2\N=C(c3ccccc3)N(C(=O)c3ccccc3O)NC2=O)cc1` the growth was -10.5% (active).
In the case of `O=c1cc(-c2ccccc2)[nH]c(=S)[nH]1`, the growth is reported as 104% (inactive).
In the case of `NNc1cccc([N+](=O)[O-])c1`, the growth is reported as 6.4% (active).
In the case of `Clc1ccc(-c2cn(-c3ccccc3)c(-c3ccccc3)n2)c(Cl)c1`, the growth is reported as 52.1% (inactive).
For `O=C(N/N=C/c1cc(Cl)ccc1O)c1ccccc1Nc1ccnc(C(F)(F)F)c1`, the growth was 39.3% (inactive).
`O=C(c1c[nH]c2ccccc12)C(Sc1nc2ccccc2c(=O)[nH]1)c1ccccc1` (stereo not given) was tested, and the growth was 93.1% (inactive).
`COc1cccc(-c2nn(-c3ccccc3)cc2-c2ccnc(NCCNS(=O)(=O)c3ccc(Cl)cc3)c2)c1` was tested, and the growth was 7.06% (active).
